From PubChem BioAssay AID504465 (National Center for Advancing Translational Sciences (NCATS), 2011)
Hit rate of the full screen: of about 2,100 compounds, about 210 (10%) were called active. About 53% were inconclusive and are not listed. Calls follow the shape of the dose curve; as a rule, active = well fitted inhibition curve with a large enough effect; inconclusive = small, poorly fitted or top-dose-only effect, or effect the other way; inactive = no such curve, though single readings can be large or run the other way. Some of the results follow.

Assay: IN Cell qHTS Assay for Inhibitors of the mTORC1 Signaling Pathway in MEF (Tsc2-/-, p53-/-) Cells: Sytravon; also: nearly all actives have a fitted effect of over 60% in size
Details: phospho-rpS6 immunofluorescence, 24 h; series mostly up to 38.3 µM; activity, negative = inhibition: at the top concentration
Procedure, shortened: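 Tsc2-/-, p53-/- MEFs (empty-vector) treated with compound 24 h at 37 degree Celsius, then fixed and stained for phospho-rpS6 Ser235/236 (Alexa-488) plus Hoechst. Reported as % positive cells, thresholds set against 7.5 nM rapamycin and DMSO wells.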
Potency is read from the fitted curve at half-maximal effect.

Row | Structure (SMILES) | activity, negative = inhibition | Potency
1 | Cc1cccc(CN2CCC(CNc3ncnc4onc(-c5ccc(Cl)cc5)c34)CC2)c1 |  | 7.36 µM (active)
2 | CSc1ccccc1NC(=O)CCS(=O)(=O)c1nc(-c2cccs2)cc(C(F)(F)F)n1 | 3.05% (inactive) | 
3 | CNS(=O)(=O)c1cn(CC(=O)N2CCN(c3cccc(Cl)c3)CC2)cc1S(=O)(=O)NC | -5.97% (inactive) | 
4 | COc1ccc(NC(=O)c2sc3nc(-c4ccc(OC)cc4)cc(C(F)(F)F)c3c2N)cc1 | 15.3% (inactive) | 
5 | CCN(CC)S(=O)(=O)c1ccc2c(c1)N(CC(=O)NCCCN1CCN(c3cc(C)ccc3C)CC1)C(=O)CO2 | 0% (inactive) | 
6 | Cc1ccc(-c2noc(CCCC(=O)NCc3ccco3)n2)cc1 | -11.7% (inactive) | 
7 | Cc1ccccc1S(=O)(=O)Cc1ccc(C(=O)N2CCN(c3cccc(Cl)c3)CC2)o1 | -13.2% (inactive) | 
8 | CCOc1ccc(N2C(=O)c3[nH]nc(-c4ccc(OC)cc4)c3C2c2cccs2)cc1 (centres undefined) | -0.625% (inactive) | 
9 | COc1ccc(CCN2C(=O)c3[nH]nc(-c4ccccc4O)c3C2c2ccccc2)cc1 (centres undefined) | -4.54% (inactive) | 
10 | CC(C)CN(CC(C)C)S(=O)(=O)c1ccc(C(=O)Nc2sc3c(c2C(N)=O)CCN(C(C)C)C3)cc1 | 6.25% (inactive) | 
11 | Cc1ccc(NC(=O)N2CC3CCCN3c3ccccc32)cc1Cl (centres undefined) | 1.3% (inactive) | 
12 | Cc1cc(-c2ccc(C)c(S(=O)(=O)N3CCOc4ccc(Cl)cc43)c2)on1 | -4.75% (inactive) | 
13 | COc1ccc(C)cc1Nc1c2c(nc3ccccc13)CCC2 |  | 7.36 µM (active)
14 | COc1ccc(-c2ccc(CNc3ccc4[nH]c(=O)[nH]c4c3)o2)cc1Cl | -54.9% (inactive) | 
15 | CCOc1ccccc1CNC(=O)CCn1c(=O)c2cccn2c2ccc(F)cc21 | -5.8% (inactive) | 
16 | CCc1ccc(Sc2cc(C(=O)NCCCN3CCCC(C)C3)c3ccccc3n2)cc1 (centres undefined) | 6.25% (inactive) | 
17 | CCn1c(CN2CCOCC2)nc2cc(NC(=O)c3ccccc3[N+](=O)[O-])ccc21 | 2.58% (inactive) | 
18 | CCCCCC(=O)Nc1ccc(NC(=O)c2cc3ccccc3o2)c(OC)c1 |  | 18.5 µM (active)
19 | CC(C)(C)c1ccc(C2NC(=O)c3n[nH]c(-c4cccs4)c32)cc1 (centres undefined) | -100% (inactive) | 
20 | CCCN1C(=O)C(O)(CC(=O)c2ccc(C(C)C)cc2)c2ccccc21 (centres undefined) | -15.2% (inactive) | 
21 | CCCCC(=O)Nc1nnc(S(=O)(=O)N2CCCCCC2)s1 | -15.2% (inactive) | 
22 | CCCN1C(=O)c2[nH]nc(-c3ccccc3O)c2C1c1ccc(OCc2ccccc2)c(OC)c1 (centres undefined) | -29% (inactive) | 
23 | CCCOc1ccc(CNC(=O)CCCn2nc(C)c3sc4ccccc4c3c2=O)cc1 | -12.9% (inactive) | 
24 | CC(C)Oc1ccc(CNC(=O)CCn2c(=O)c3cccn3c3ccc(F)cc32)cc1 | -9.57% (inactive) | 

Row | Structure (SMILES) | activity, negative = inhibition | Potency
25 | CC(C)Oc1ccccc1-c1nc(SCC(=O)c2ccc(F)cc2)n[nH]1 | -19.3% (inactive) | 
26 | CCCCN1C(=O)C(O)(CC(=O)c2ccc(CC)cc2)c2cc(Br)ccc21 (centres undefined) |  | 18.5 µM (active)
27 | CC1=C(C(=O)Nc2ccccc2)C(c2cccnc2)n2nc(SCc3ccccc3F)nc2N1 (centres undefined) | 4.84% (inactive) | 
28 | COc1ccccc1CNC(=O)C(=O)NCC(c1cccnc1)N1CCN(c2ccc(F)cc2)CC1 (centres undefined) | -26.1% (inactive) | 
29 | Cc1ccc(OCCn2c(CNc3cccc(C)c3)nc3ccccc32)cc1 | 3.56% (inactive) | 
30 | Cc1ccc2nc(/C(C#N)=C/c3cccc(Br)c3)[nH]c2c1 | -32% (inactive) | 
31 | CCc1ccc(S(=O)(=O)c2nnn(-c3cccc(C)c3)c2N)cc1 | 2.14% (inactive) | 
32 | COc1ccc(C(=O)Nc2ccc3oc(-c4ccc5ccccc5c4)nc3c2)cc1Br |  | 13.1 µM (active)
33 | Cc1ccc(C)c(NC(=O)Cn2cc(C(=O)c3cccs3)c3ccccc32)c1 | -9.22% (inactive) | 
34 | Cc1cccc(Nc2nnc(-c3ccc(C)c(S(=O)(=O)N4CCN(C)CC4)c3)c3ccccc23)c1 |  | 14.7 µM (active)
35 | N=c1n(CCN2CCCCC2)c2ccccc2n1CC(O)COc1ccc(Cl)cc1Cl (centres undefined) |  | 2.61 µM (active)
36 | Cc1ccc(-c2nn3c(=O)cc(CN4CCN(C(=O)Nc5cc(Cl)ccc5C)CC4)nc3s2)cc1 | -27.1% (inactive) | 
37 | CCCN1C(=O)c2[nH]nc(-c3ccccc3O)c2C1c1cccc(OCc2ccccc2)c1 (centres undefined) | -14.6% (inactive) | 
38 | CCOC(=O)N1CCc2c(sc3c2C(=O)NC(c2ccc(C(=O)OC)cc2)N3)C1 (centres undefined) | -10.6% (inactive) | 
39 | COc1cccc(NS(=O)(=O)c2ccc3c(c2)CCCN3C(=O)C2CCC2)c1 | -3.21% (inactive) | 
40 | Cc1ccccc1S(=O)Cc1ccc(C(=O)N2CCN(c3cccc(C)c3C)CC2)o1 (centres undefined) |  | 3.69 µM (active)
41 | CCc1ccc2c(c1)-c1ccccc1S(=O)(=O)N2CC(=O)N1CCC(C)CC1 | -6.77% (inactive) | 
42 | COc1ccc(C2c3c(-c4ccccc4O)n[nH]c3C(=O)N2CCc2ccccc2)cc1 (centres undefined) | -21.4% (inactive) | 
43 | COc1ccc(NC(=O)CCS(=O)(=O)c2nc(-c3cccs3)cc(C(F)(F)F)n2)cc1 | -14.4% (inactive) | 
44 | COc1ccc(NS(=O)(=O)c2ccc3c(c2)CCCN3C(=O)C2CCC2)cc1OC | -4.59% (inactive) | 
45 | CCOc1ccc(Nc2nc(-c3cccc(Cl)c3)c3c(n2)-c2ccccc2OC3)cc1 |  | 2.07 µM (active)
46 | CCCCCn1c(=N)n(CC(O)COc2cccc(C)c2)c2ccccc21 (centres undefined) |  | 2.61 µM (active)
47 | CCS(=O)(=O)c1ncc(Cl)c(C(=O)N2CCN(c3ccc(OC)cc3)CC2)n1 |  | 4.65 µM (active)
48 | COc1cc(S(=O)(=O)NCCc2c(C)[nH]c3ccccc23)c(C)cc1C | 27.6% (inactive) | 

Row | Structure (SMILES) | activity, negative = inhibition | Potency
49 | COC(=O)C1=C(C)N(C(C)C)C(=O)C1(NC(=O)c1ccc(C(C)(C)C)cc1)C(F)(F)F (centres undefined) |  | 20.7 µM (active)
50 | Cc1cc2c(cc1C)NC(CC(=O)Nc1ccccc1)C(=O)N2 (centres undefined) | -11.2% (inactive) | 
51 | CCOC(=O)C1CCN(C(=O)CSc2c3c(nc4ccc(Cl)cc24)CCCC3)CC1 | -16.3% (inactive) | 
52 | CCCCN1C(=O)C(O)(c2c[nH]c3ccccc23)c2cc(Br)ccc21 (centres undefined) | -6.22% (inactive) | 
53 | CC1=C(C(=O)OCC2CCCCC2)C(c2ccc(Cl)cc2)CC(=O)N1 (centres undefined) | 14.2% (inactive) | 
54 | Cc1ccc(-n2c(SCc3ccccc3C)nc3[nH]ncc3c2=O)cc1C | 0% (inactive) | 
55 | CCC1CCCCN1C(=O)CSc1n[nH]c(-c2ccccc2)n1 (centres undefined) | 17.6% (inactive) | 
56 | CC1C(=O)Nc2ccc(S(=O)(=O)Nc3ccccc3Br)cc2NC1=O (centres undefined) | -11.9% (inactive) | 
57 | Cc1n[nH]c(C)c1S(=O)(=O)N(CC(=O)Nc1ccc(C(F)(F)F)cc1)c1ccc(C(C)C)cc1 | -100% (inactive) | 
58 | CCn1ccc2cc(S(=O)(=O)N3CCCN(C(=O)NCC(C)C)CC3)ccc21 | -7.24% (inactive) | 
59 | CCN1CCN(CCCNC(=O)c2cc3c(s2)-c2c(C)cccc2OC3)CC1 |  | 14.7 µM (active)
60 | CCOc1cccc(NC(=O)C2CC(=O)N(CC)C(=Nc3ccc(F)cc3)S2)c1 (centres undefined) | -11.8% (inactive) | 
61 | COc1ccc(-c2nc(SCC(=O)Nc3ccc4c(c3)OCCO4)c(-c3ccc(F)cc3)[nH]2)cc1 | -6.12% (inactive) | 
62 | CCCCCn1c(-c2cccc(C)c2)nc2ccccc21 | -18.9% (inactive) | 
63 | COc1ccc(-c2nnc(SCc3cc(=O)c4cc(C)cc(C)c4[nH]3)n2C)cc1 |  | 18.5 µM (active)
64 | CC(=O)Nc1c(C(=O)Nc2ccccc2F)oc2ccccc12 | -23.3% (inactive) | 
65 | CC(=O)c1ccc(C(=O)N(CCCN(C)C)c2nc3c(C)c(C)ccc3s2)cc1 |  | 14.7 µM (active)
66 | CCCCC(=O)OC1=C(C(=O)c2ccccc2)N(CCC)S(=O)(=O)c2ccccc21 | -13.9% (inactive) | 
67 | COc1cccc(-n2c(SCC(=O)Nc3c(C)cc(C)cc3C)nc3c([nH]c4ccccc43)c2=O)c1 | -8.87% (inactive) | 
68 | COc1ccc(Cl)cc1NC(=O)c1c(NCc2cccnc2)sc2c1CCC(C)C2 (centres undefined) | 0% (inactive) | 
69 | O=C1c2[nH]nc(-c3ccccc3O)c2C(c2ccc(Cl)cc2)N1Cc1ccco1 (centres undefined) | -21.5% (inactive) | 
70 | COc1ccccc1Nc1c2c(nc3ccc(NC(=O)c4ccc(N(C)C)cc4)cc13)CCCC2 |  | 2.07 µM (active)
71 | CC(Sc1nc2c([nH]c3ccccc32)c(=O)n1-c1ccccc1)c1ccccc1 (centres undefined) | -0.445% (inactive) | 
72 | Cc1ccc(-c2csc(-c3cc4c([nH]c3=O)CC(c3ccccc3)CC4=O)n2)cc1 (centres undefined) | 13.1% (inactive) | 

Row | Structure (SMILES) | activity, negative = inhibition | Potency
73 | CCn1cc2nc(SCC(=O)Nc3cccc(Cl)c3C)n(Cc3ccc(Cl)cc3)c(=O)c2n1 | -2.07% (inactive) | 
74 | Cc1ccccc1Oc1nc2ccccn2c(=O)c1/C=C(\C#N)c1nc2ccccc2[nH]1 | 10.8% (inactive) | 
75 | CS(=O)(=O)c1ncc(Cl)c(C(=O)N2CCN(c3cccc(Cl)c3)CC2)n1 |  | 0.521 µM (active)
76 | COc1ccccc1N1CCN(CC(O)COc2ccc(C)cc2C(C)(C)C)CC1 (centres undefined) | 15.3% (inactive) | 
77 | O=C(Cn1c(-c2cccs2)cc2ccccc21)NCCCN1CCN(c2ccc(F)cc2)CC1 |  | 14.7 µM (active)
78 | COc1cc(C2CC(=O)Nc3cc4c(cc32)OCCO4)cc(OC)c1O (centres undefined) | 5.26% (inactive) | 
79 | O=S(=O)(c1ccc(-c2csc(=Nc3ccc(OC(F)(F)Cl)cc3)n2CCCO)cc1)N1CCCC1 |  | 1.85 µM (active)
80 | O=C(Nc1ccc(C(F)(F)F)cc1)c1cc(S(=O)(=O)NC2CCCCCC2)ccc1F | 6.25% (inactive) | 
81 | Cc1cc(C)c(Nc2ncnc3c2cnn3C)c(C)c1 | 6.25% (inactive) | 
82 | COc1ccc(Cl)cc1NC(=O)c1c(NCc2cccs2)sc2c1CCC(C)C2 (centres undefined) | 0% (inactive) | 
83 | Cc1ccc(/C=C(\C#N)C(=O)Nc2ccc(Br)cc2)o1 | -12.4% (inactive) | 
84 | Cc1ccc(CNS(=O)(=O)c2cc(C(=O)Nc3cccc(C(F)(F)F)c3)ccc2F)cc1 | -5.56% (inactive) | 
85 | Cc1ccc(CCNC(=O)c2c3c(nc4ccccc24)C(=O)N(C2CCCCC2)C3)cc1 | -5.87% (inactive) | 
86 | COc1cccc(C(=O)CC2(O)C(=O)N(Cc3ccccc3)c3ccccc32)c1 (centres undefined) | -15.2% (inactive) | 
87 | CCCOC(=O)c1cccc(NC(=O)c2c(-c3ccccc3Cl)noc2C)c1 | 0.806% (inactive) | 
88 | CCOC(=O)c1ccc(N2C(=O)c3n[nH]c(-c4cccs4)c3C2c2cccc(F)c2)cc1 (centres undefined) |  | 13.1 µM (active)
89 | CCOc1cc(C2c3c(-c4ccc(Br)cc4)n[nH]c3C(=O)N2c2ccc(Cl)cc2)ccc1O (centres undefined) | -96.1% (inactive) | 
90 | Cc1ccccc1C(=O)Nc1cccc(OCc2cc(=O)n3cccc(C)c3n2)c1 | -3.41% (inactive) | 
91 | CSc1ncc(Cl)c(C(=O)N(C)c2ccccc2)n1 | -7.39% (inactive) | 
92 | COc1cc(C(=O)N2CCc3c([nH]c4ccccc34)C2c2ccc(C)cc2)cc(OC)c1OC (centres undefined) | -41.5% (inactive) | 
93 | COc1ccc(CNc2oc(COc3cccc(C)c3)nc2C#N)cc1 |  | 3.69 µM (active)
94 | CCCNC(=O)c1ccc2c(c1)N=C(CCC)c1ccccc1S2 | -25.5% (inactive) | 
